# Measurements published in PubChem BioAssay.
# Results filed as inconclusive are left out. The source made the active and inactive calls. Unless noted, the rule behind the calls is not given here.
# Legend:
# [1] = yeast TOR pathway RPL19A-GFP modulators, primary screen, cell-based, S. cerevisiae, multiplex flow cytometry (AID 1862; in the data active = percent of DMSO control GFP below about 86%;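 note: lower values mimic rapamycin by blocking the RPL19A rise seen in DMSO cells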); conditions: S. cerevisiae RPL19A-GFP strain, flow cytometry fluorescence, 3 h; at 10 µM; stronger effect = lower value
# [2] = modulators of MEP2-GFP levels in yeast, primary screen, S. cerevisiae, multiplex flow cytometry (AID 1867;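 active = GFP response, as percent of the DMSO control, above the screen-wide mean plus 3 SD, about 139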;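 note: median GFP channel fluorescence of barcode-gated MEP2-GFP cells measured by flow cytometry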); conditions: S. cerevisiae MEP2-GFP strain, 3 h, at 10 µM, stronger effect = higher value
# [3] = modulators of CIT2-GFP expression in yeast, primary screen, S. cerevisiae, GFP fusion, multiplex flow cytometry (AID 1870;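 active = percent response above a set limit, the screen-wide mean plus 3 SD, cut at about 130% in these data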;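 note: barcoded CIT2-GFP strain pooled with four other GFP strains with rapamycin as positive control; median GFP fluorescence per well over plate mean of DMSO wells so 100% = DMSO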); conditions: 3 h, at 10 µM, stronger effect = higher value
# [4] = modulators of LAP4-GFP expression in yeast, primary screen, S. cerevisiae, multiplex flow cytometry (AID 1873;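 active = GFP signal, as percent of the solvent control, above the screen mean plus 3 SD, about 149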); conditions: 3 h, at 10 µM, stronger effect = higher value
# [5] = modulators of AGP1-GFP expression in yeast TOR pathway, primary screen, cell-based, multiplex flow cytometry, S. cerevisiae (AID 1887;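 active = GFP signal above the screen-wide mean plus 3 SD, that is over about 124.5% of the solvent control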;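 note: AGP1-GFP fusion strain of S. cerevisiae within a five-strain barcoded multiplex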); conditions: 3 h, at 10 µM, stronger effect = higher value
# [6] = inhibitors of CD8+ T cell-vesicle binding, pilot screen, LFA-1/ICAM-1 modulator project, MLPCN validation set, flow cytometry (AID 2523;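 active = response below a set limit, under 55% cells CD8-positive and vesicle-bound, and CD8 cells' 90th-percentile brightness under 279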;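 for vesicle binding response: mean PE anti-B7-1 fluorescence of CD8+ cells relative to row control; 100% = QL9-loaded vesicles with DMSO vehicle in the same plate row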); conditions: 2C mouse CD8+ T cells, at 7 µM, stronger effect = lower value; double positive events: measured here: CD8+/vesicle+ event percentage
# [7] = biological target: Integrin beta-1 (Homo sapiens) + Integrin alpha-4 (Homo sapiens) (UniProt P13612+P05556); assay: inhibition of HUTS-21 binding to VLA-4, pilot screen, VLA-4 allosteric modulator project, U937 cells, HUTS-21 mAb, flow cytometry, validation set (AID 2674;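 active = inhibition above 50%, about 3 SD of the validation set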;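 note: antibody binding induced by the VLA-4 ligand LDV present at three times its Kd; 0% = LDV ligand with antibody and no compound and 100% = antibody without LDV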); conditions: HUTS-21 LIBS mAb binding, at 6.7 µM, stronger effect = higher value
# [8] = superoxide lowering in aged yeast cells, pilot screen, validation compound set (AID 2706;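 active = superoxide response below 65% of plate, a cut near 3 SD across the whole screen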;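 note: yeast exposed to compound for one week at 30 degrees C before staining; 100% = mean of all compound wells on the same plate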); conditions: S. cerevisiae aging, superoxide DHE fluorescence; at 10 µM; stronger effect = lower value
# [9] = biological target: Beta-adrenergic receptor kinase 1 (Homo sapiens) (UniProt P25098); assay: GRK2 binders displacing RNA aptamer, biochemical, validation, human GRK2, bead flow cytometry (AID 488806;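 active = aptamer binding inhibition above 30%, about 3 SD of noise from non-fluorescent compounds; inactive = inhibition at or below 30%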); conditions: bead-bound GRK2, FAM-aptamer displacement, at 10 µM, stronger effect = higher value
# [10] = biological target: Beta-2 adrenergic receptor (Homo sapiens) (UniProt P07550); assay: beta2AR agonists driving receptor internalization, pilot screen, cell-based, FAP fluorogen, flow cytometry, validation set (AID 504459;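 active = percent response above 42, roughly 3 SD of non-fluorescent test compounds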;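 note: agonist-driven loss of surface beta2AR via internalization measured by FAP dye flow cytometry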); conditions: Am2.2-beta2AR cells, FAP surface receptor flow cytometry; at 10 µM; stronger effect = higher value
# [11] = biological target: AP-2 complex subunit beta (Homo sapiens) (UniProt P63010); assay: inhibitors of arrestin peptide binding to AP2, pilot screen, biochemical, validation set, GST-AP2 beads, flow cytometry (AID 504541;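 active = inhibition above 54%, about 3 SD of non-fluorescent compounds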;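 note: AP2 carries R879A mutation and is captured from E. coli lysate; bead-bound FITC arrestin peptide fluorescence measuring arrestin peptide binding to AP2; 0% = DMSO wells and 100% = excess unlabeled arrestin peptide control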); conditions: FITC arrestin peptide, at 10 µM, stronger effect = higher value
# [12] = yeast V-ATPase proton transport modulators, S. cerevisiae, pHLuorin, HTS validation (AID 504600; in the data active = response above about 15%;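 note: plate controls were DMSO for no effect and reference compound for full effect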); conditions: S. cerevisiae pHLuorin cytosolic pH, at 10 µM, stronger effect = higher value
# [13] = tested on: anti-desmoglein-3 scFv antibody binding to human DSG3; assay: inhibitors of anti-DSG3 scFv binding to DSG3, pilot screen, biochemical, validation compound set, bead-based, flow cytometry (AID 588368;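 active = binding below the plate cutoff, the plate median minus 3 SD, with a reading above zero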;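 note: signal is the median channel fluorescence of bead-bound GFP antibody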); conditions: Protein G beads, DSG3-Fc, scFv-GFP binding, at 10 µM, stronger effect = lower value
# [14] = tested on: Botulinum neurotoxin type F light chain protease (Clostridium botulinum); assay: Botulinum neurotoxin type F light chain protease inhibition, multiplex microsphere flow cytometry, validation set (AID 588459); conditions: multiplex microsphere protease substrate cleavage assay, at 10 µM, stronger effect = higher value
# [15] = biological target: Botulinum neurotoxin type A (Clostridium botulinum) (UniProt P0DPI0); assay: BoNT/A light chain protease inhibitors, biochemical, multiplex microsphere flow cytometry, validation set (AID 588460); conditions: at 10 µM, stronger effect = higher value
# [16] = biological target: Lethal factor (Bacillus anthracis) (UniProt P15917); assay: Lethal factor protease inhibitors, Bacillus anthracis, multiplex microsphere cleavage assay, validation set (AID 588461); conditions: flow cytometry, at 10 µM, stronger effect = higher value
# [17] = inhibitors of fungal efflux pumps CDR1, CDR2, MDR1, pilot screen, validation compound set, multiplex, phenotypic (AID 588506;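 active = efflux inhibition above 0.42, the validation set average plus 4 SD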;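 note: Nile Red retained in cells so higher fluorescence means more efflux inhibition; 0 = negative control wells and 1 = enniatin B 25 µM full block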); conditions: S. cerevisiae pump-expressing triplex, Nile Red efflux flow cytometry; at 10 µM; stronger effect = higher value
# [18] = biological target: ATP-binding cassette sub-family B member 6 (Homo sapiens) (UniProt Q9NP58); assay: ABCB6 transporter inhibitors, pilot screen, K562-ABCB6 cells, flow cytometry, validation set (AID 588550;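 active = inhibition above the screen-wide mean plus 3 SD, about 51%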;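 note: 0% = DMSO wells and 100% = benzethonium chloride 70 µM positive control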); conditions: K562-ABCB6 porphyrin accumulation, 1 h, at 10 µM, stronger effect = higher value
# [19] = promoters of myeloid differentiation in arrested cells, primary screen, cell-based, GFP/MAC1 double positive, flow cytometry, validation set (AID 588685;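 active = differentiation response of at least 50%, scaled between solvent and reference control, from cells with both markers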;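 note: compound exposure lasts four days before antibody staining and flow analysis; 0% = DMSO wells and 100% = 5 µM fulvestrant positive control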); conditions: ER-HoxA9 marrow cells, stronger effect = higher value
# Chain of Integrin beta-1 (Homo sapiens) + Integrin alpha-4 (Homo sapiens) (P05556 whole entry, looked up): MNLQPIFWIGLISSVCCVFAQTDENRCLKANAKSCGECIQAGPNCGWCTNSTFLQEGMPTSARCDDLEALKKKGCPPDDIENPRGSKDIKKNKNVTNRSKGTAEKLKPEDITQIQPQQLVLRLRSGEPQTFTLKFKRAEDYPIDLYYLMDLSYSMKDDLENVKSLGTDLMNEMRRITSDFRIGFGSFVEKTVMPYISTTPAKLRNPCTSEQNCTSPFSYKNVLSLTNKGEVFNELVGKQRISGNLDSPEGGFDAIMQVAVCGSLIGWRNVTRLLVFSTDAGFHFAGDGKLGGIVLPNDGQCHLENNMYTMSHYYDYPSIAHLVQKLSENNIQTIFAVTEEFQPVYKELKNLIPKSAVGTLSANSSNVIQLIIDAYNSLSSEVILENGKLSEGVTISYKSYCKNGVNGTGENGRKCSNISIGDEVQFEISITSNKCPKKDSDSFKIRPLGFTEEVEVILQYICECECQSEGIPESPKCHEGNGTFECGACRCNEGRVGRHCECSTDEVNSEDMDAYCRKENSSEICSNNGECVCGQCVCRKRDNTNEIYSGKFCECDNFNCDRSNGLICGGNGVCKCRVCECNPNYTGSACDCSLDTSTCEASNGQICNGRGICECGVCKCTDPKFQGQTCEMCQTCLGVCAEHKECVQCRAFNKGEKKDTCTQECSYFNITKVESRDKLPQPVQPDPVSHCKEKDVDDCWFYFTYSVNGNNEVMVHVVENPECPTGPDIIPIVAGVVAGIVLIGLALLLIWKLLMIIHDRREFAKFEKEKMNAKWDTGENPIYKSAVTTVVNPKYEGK
# Chain of Integrin beta-1 (Homo sapiens) + Integrin alpha-4 (Homo sapiens) (P13612 whole entry, looked up): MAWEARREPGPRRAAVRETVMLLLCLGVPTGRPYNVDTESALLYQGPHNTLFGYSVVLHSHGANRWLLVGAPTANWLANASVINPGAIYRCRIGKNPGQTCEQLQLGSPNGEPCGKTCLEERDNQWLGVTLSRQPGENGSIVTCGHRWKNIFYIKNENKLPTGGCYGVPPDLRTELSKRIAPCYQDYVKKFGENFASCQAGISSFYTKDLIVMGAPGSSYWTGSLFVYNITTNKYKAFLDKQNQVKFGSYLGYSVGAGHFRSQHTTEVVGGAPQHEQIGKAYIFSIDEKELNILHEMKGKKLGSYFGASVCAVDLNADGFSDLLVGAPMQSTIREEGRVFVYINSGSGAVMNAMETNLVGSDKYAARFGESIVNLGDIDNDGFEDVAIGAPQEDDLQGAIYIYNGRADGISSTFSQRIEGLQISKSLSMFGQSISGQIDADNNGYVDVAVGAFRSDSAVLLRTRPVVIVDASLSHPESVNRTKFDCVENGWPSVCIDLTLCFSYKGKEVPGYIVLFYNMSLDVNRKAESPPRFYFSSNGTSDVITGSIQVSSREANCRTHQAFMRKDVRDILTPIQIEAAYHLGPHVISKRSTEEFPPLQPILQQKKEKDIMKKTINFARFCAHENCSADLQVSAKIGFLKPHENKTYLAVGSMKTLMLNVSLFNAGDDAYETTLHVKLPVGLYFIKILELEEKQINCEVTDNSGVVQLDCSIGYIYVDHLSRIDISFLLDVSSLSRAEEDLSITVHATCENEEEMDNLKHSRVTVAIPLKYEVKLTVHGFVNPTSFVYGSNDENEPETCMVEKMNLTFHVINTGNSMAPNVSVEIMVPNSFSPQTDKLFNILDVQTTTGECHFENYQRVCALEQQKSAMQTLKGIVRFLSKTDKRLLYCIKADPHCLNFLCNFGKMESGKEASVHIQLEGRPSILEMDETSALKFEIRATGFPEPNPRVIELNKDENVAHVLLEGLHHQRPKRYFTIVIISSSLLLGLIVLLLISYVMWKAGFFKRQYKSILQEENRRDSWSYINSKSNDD
# Chain of ATP-binding cassette sub-family B member 6 (Homo sapiens) (Q9NP58 whole entry, looked up): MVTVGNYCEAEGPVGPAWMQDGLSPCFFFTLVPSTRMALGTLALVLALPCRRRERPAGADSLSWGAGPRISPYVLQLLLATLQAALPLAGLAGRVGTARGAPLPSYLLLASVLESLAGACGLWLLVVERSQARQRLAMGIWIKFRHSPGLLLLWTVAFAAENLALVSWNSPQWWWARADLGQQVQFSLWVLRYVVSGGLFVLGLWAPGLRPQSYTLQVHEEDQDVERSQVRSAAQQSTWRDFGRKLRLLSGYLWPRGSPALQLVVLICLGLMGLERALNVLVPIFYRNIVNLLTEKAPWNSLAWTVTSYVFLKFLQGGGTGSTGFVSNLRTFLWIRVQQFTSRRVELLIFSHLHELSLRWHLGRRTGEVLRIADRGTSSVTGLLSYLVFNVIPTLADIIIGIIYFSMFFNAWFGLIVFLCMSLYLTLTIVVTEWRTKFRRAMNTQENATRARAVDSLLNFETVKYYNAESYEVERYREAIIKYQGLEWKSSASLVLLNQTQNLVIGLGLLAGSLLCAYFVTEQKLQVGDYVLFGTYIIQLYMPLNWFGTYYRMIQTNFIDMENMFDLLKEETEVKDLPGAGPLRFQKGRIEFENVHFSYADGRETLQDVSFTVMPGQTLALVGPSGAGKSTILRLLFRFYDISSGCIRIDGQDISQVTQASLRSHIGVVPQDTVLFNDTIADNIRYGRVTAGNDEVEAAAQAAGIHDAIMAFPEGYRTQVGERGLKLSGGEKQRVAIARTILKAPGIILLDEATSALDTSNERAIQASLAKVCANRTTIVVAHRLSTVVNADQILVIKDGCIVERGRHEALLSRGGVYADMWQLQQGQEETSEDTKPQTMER
# Chain of AP-2 complex subunit beta (Homo sapiens) (P63010 whole entry, looked up, one chain of several): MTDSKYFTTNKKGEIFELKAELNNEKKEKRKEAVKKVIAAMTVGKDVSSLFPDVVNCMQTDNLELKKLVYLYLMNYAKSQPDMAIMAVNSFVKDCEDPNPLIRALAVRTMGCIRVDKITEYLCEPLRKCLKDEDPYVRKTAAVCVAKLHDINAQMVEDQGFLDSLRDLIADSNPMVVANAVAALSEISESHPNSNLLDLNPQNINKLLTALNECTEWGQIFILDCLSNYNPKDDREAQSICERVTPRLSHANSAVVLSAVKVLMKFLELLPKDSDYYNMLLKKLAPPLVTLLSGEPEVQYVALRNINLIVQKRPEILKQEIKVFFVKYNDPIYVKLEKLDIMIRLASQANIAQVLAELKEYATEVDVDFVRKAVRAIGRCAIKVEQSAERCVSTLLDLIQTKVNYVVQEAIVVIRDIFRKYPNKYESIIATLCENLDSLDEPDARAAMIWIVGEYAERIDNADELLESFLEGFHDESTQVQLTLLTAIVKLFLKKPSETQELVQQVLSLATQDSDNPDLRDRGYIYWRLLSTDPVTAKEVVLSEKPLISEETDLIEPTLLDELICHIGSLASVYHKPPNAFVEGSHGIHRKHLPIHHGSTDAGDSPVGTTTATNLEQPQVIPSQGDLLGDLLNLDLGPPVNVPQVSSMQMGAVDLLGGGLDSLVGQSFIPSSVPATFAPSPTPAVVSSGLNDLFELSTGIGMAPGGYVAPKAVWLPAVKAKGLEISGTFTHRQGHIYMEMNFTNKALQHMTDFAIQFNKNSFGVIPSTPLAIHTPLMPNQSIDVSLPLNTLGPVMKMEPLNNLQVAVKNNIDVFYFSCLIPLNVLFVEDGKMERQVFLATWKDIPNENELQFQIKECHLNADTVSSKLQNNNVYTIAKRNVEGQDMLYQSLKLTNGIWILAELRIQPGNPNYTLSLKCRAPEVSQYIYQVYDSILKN
# Chain of Beta-adrenergic receptor kinase 1 (Homo sapiens) (P25098 whole entry, looked up): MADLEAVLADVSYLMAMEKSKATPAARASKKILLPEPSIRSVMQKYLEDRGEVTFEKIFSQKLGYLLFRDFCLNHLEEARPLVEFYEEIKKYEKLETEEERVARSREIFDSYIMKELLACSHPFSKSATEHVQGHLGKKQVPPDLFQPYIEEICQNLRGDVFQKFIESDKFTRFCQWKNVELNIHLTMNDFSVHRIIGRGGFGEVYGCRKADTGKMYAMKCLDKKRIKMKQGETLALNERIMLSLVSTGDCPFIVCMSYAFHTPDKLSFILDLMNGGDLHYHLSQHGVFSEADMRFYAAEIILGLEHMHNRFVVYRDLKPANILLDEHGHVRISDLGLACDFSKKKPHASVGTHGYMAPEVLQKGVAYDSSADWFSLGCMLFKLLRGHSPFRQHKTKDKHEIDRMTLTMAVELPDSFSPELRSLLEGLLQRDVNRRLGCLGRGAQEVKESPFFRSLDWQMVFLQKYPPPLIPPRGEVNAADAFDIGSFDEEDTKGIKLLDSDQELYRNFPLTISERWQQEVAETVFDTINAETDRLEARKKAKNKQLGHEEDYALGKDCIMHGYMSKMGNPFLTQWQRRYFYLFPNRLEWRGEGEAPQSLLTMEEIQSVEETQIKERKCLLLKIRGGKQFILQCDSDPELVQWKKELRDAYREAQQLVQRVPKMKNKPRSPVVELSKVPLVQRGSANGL
# Chain of Beta-2 adrenergic receptor (Homo sapiens) (P07550 whole entry, looked up): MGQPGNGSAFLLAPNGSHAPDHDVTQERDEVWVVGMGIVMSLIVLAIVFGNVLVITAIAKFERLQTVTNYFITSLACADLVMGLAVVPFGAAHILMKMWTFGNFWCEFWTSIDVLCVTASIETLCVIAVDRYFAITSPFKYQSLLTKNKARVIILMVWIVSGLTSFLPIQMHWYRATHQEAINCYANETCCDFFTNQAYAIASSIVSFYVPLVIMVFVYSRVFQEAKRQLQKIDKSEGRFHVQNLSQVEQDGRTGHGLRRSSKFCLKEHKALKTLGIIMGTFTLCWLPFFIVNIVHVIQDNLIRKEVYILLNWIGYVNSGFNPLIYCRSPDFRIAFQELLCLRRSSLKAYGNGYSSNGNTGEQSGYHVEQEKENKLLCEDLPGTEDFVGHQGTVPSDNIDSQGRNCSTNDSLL
Compound,percent of DMSO control GFP [1],GFP response vs DMSO [2],percent response of DMSO control [3],GFP response vs DMSO [4],"GFP response, % of DMSO [5]",double positive events [6] [%],vesicle binding response [6],inhibition [7],superoxide response (% of plate) [8],aptamer binding inhibition [9],response [10],inhibition [11],response [12],binding (% of control) [13],inhibition [14],inhibition [15],inhibition [16],efflux inhibition (fraction of control) [17],inhibition [18],differentiation response [19]
C[C@@H]1O[C@@H](O[C@H]2C[C@@H](O)[C@]3(CO)[C@H]4[C@H](O)C[C@]5(C)[C@@H](C6COC(=O)C6)CC[C@]5(O)[C@@H]4CC[C@]3(O)C2)[C@H](O)[C@H](O)[C@H]1O (stereo not given in full),97.3% (inactive),102% (inactive),105% (inactive),112% (inactive),119% (inactive),62.7,183% (inactive),6.55% (inactive),94.2% (inactive),1% (inactive),-12.8% (inactive),-5.57% (inactive),-2.1% (inactive),104% (inactive),-0.5% (inactive),-0.7% (inactive),3.5% (inactive),-0.04 (inactive),-3% (inactive),-4% (inactive)
CC(C)[N+](C)(CCC(C(N)=O)(c1ccccc1)c1ccccc1)C(C)C,105% (inactive),107% (inactive),107% (inactive),99.1% (inactive),106% (inactive),61.6,144% (inactive),5.61% (inactive),110% (inactive),2% (inactive),9.5% (inactive),-5.08% (inactive),0.78% (inactive),101% (inactive),-5% (inactive),-2.6% (inactive),-9.4% (inactive),-0.61 (inactive),21% (inactive),-8.96% (inactive)
C=C1CC[C@@]2(O)[C@H]3Cc4ccc(O)c5c4[C@@]2(CCN3CC2CC2)[C@H]1O5,107% (inactive),95.1% (inactive),109% (inactive),90.1% (inactive),102% (inactive),64.3,1650% (inactive),14.1% (inactive),98.9% (inactive),-2% (inactive),-8.78% (inactive),-7.26% (inactive),5.8% (inactive),99% (inactive),2.7% (inactive),-0.2% (inactive),8.1% (inactive),-0.26 (inactive),13% (inactive),10% (inactive)
C[C@H]1CC[C@@]2(C)[C@@H](CC[C@@H]3[C@@H]2CC[C@]2(C)[C@@H](O)CC[C@@H]32)C1,99.9% (inactive),103% (inactive),92% (inactive),137% (inactive),102% (inactive),61,376% (inactive),6.4% (inactive),97.5% (inactive),0% (inactive),8.67% (inactive),-8.56% (inactive),1.08% (inactive),99.5% (inactive),2% (inactive),1.1% (inactive),-4.7% (inactive),-0.03 (inactive),-3% (inactive),-8.8% (inactive)
CCCC[N+]1(C)[C@@H]2CC(OC(=O)[C@H](CO)c3ccccc3)C[C@H]1[C@@H]1O[C@@H]12 (stereo not given in full),107% (inactive),109% (inactive),106% (inactive),112% (inactive),111% (inactive),59.9,150% (inactive),-15.8% (inactive),97.4% (inactive),4% (inactive),-2.08% (inactive),0.96% (inactive),-3.56% (inactive),96.4% (inactive),1.1% (inactive),0.2% (inactive),-5.3% (inactive),0.3 (inactive),28% (inactive),13% (inactive)
COc1ccc(OC)c([C@@H](O)[C@H](C)NC(C)(C)C)c1,100% (inactive),102% (inactive),94.5% (inactive),91.5% (inactive),88.8% (inactive),62,157% (inactive),-6.45% (inactive),102% (inactive),0% (inactive),14.8% (inactive),-6.97% (inactive),0.56% (inactive),106% (inactive),-0.4% (inactive),-1.1% (inactive),1.4% (inactive),0.28 (inactive),18% (inactive),-6.03% (inactive)
COc1ccccc1CN1CCCCC1c1cccnc1 (stereo not given),104% (inactive),99.3% (inactive),106% (inactive),97.3% (inactive),107% (inactive),65.8,217% (inactive),4.73% (inactive),98.9% (inactive),6% (inactive),-6.83% (inactive),1.86% (inactive),-0.89% (inactive),97.1% (inactive),1.4% (inactive),-0.8% (inactive),4% (inactive),-0.17 (inactive),6% (inactive),7.09% (inactive)
O=c1c2ccccc2[se]n1-c1ccccc1,99.6% (inactive),94.6% (inactive),110% (inactive),94.4% (inactive),99.2% (inactive),57.5,111% (inactive),15.4% (inactive),120% (inactive),5% (inactive),12.7% (inactive),116% (active),-0.76% (inactive),9.72% (active),33.2% (active),92.6% (active),-9.3% (inactive),37.3 (active),5% (inactive),0.41% (inactive)
